Measurements: PubChem BioAssay (NCATS)
“And” between values parts separate entries of the source, which are not always exact repeats. Equal entries are not always repeated. A number with no mark means an inactive call. Inconclusive results are not listed. Entries that show only a call come without a potency. The source made the active and inactive calls. Unless noted, the call rests on the fitted dose curve; in most records, active means well fitted curve in the direction sought with a large enough effect; inconclusive means small, poorly fitted or top-dose-only effect, or another doubt; inactive means no such curve, though single readings can be large; an effect the other way counts as inactive or inconclusive.

Columns and labels:
[1] = target: Beta-2 adrenergic receptor (Homo sapiens) (UniProt P07550); experiment: qHTS validation assay of beta-arrestin-biased ligands of beta2-adrenergic receptor (AID 485366)
Procedure, shortened: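 Agonism was measured as beta-arrestin recruitment to recombinant beta2-AR, releasing tTA to drive luciferase. Cells were exposed for 18 hr at 37 degrees C to a series up to 46 microM. %Activity from corrected luminescence gave concentration-response curves.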

[2] = Quantitative high throughput screen for delayed death inhibitors of the malarial parasite plastid, 96 hour incubation (AID 488745); further: nearly all actives have a fitted effect of over 70% in size; further: potency means the concentration at half of the fitted maximal effect
Procedure, shortened: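 Two-generation (96 h) exposure of luciferase-reporter P. falciparum in erythrocytes, 2% hematocrit, 0.1% parasitemia final, 37 C, 5% CO2, RPMI 1640 with 0.5% Albumax. Growth inhibition scored by reduced luminescence.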

[3] = Quantitative high throughput screen for delayed death inhibitors of the malarial parasite plastid, 48 hour incubation (AID 488752); further: nearly all actives have a fitted effect of over 65% in size; further: potency means the concentration at half of the fitted maximal effect
Procedure, shortened: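 Cultures: infected erythrocytes at final 2% hematocrit and 0.1% parasitemia in Albumax-supplemented RPMI. Parasites express integrated firefly luciferase. Incubation with compound lasts 48 h before luminescent detection of remaining reporter activity.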

[4] = target: Thioredoxin reductase 1, cytoplasmic (Rattus norvegicus) (UniProt O89049); experiment: qHTS Assay for Substrates of Mammalian Selenoprotein Thioredoxin Reductase 1 (TrxR1) (AID 488772);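 further: series mostly up to about 57 µM; a drop in NADPH fluorescence below the no-compound background marks a TrxR1 substrate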
Procedure, shortened: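 In this dual-purpose format, potential substrates are identified from the first fluorescence read after selenite addition, not from the 8-minute delta. Rat enzyme is preincubated with NADPH and then with compound at ~22 deg C.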

[5] = target: Thioredoxin reductase 1, cytoplasmic (Rattus norvegicus) (UniProt O89049); experiment: qHTS Assay for Inhibitors of Mammalian Selenoprotein Thioredoxin Reductase 1 (TrxR1) (AID 488773); settings: Potency: inhibition; further: nearly all actives have a fitted effect of over 40% in size; further: potency means the concentration at half of the fitted maximal effect
Procedure, shortened: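 Inhibition is scored from the loss of NADPH fluorescence between first and last reads of an 8-min kinetic run. Selenite (400 uM) was the substrate, added after 15 min compound preincubation at room temperature.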

[6] = target: Flap endonuclease 1 (Homo sapiens) (UniProt P39748); experiment: qHTS Validation Assay for the Inhibitors of Human Flap endonuclease 1 (FEN1) (AID 488816); further: potency means the concentration at half of the fitted maximal effect
Procedure, shortened: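 Enzyme reagent 10 nM; cpds pinned; 15 min RT preinc.; substrate 50 nM final; reads t=0 and 15 min; no-enzyme buffer wells as neg. control; normalized data, 4-parameter Hill fit.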

[7] = target: Chromobox protein homolog 1 (Homo sapiens) (UniProt P83916); experiment: qHTS Validation Assay for Inhibitors of HP1-beta Chromodomain Interactions with Methylated Histone Tails (AID 488953); further: nearly all actives have a fitted effect of over 50% in size; further: potency means the concentration at half of the fitted maximal effect
Procedure, shortened: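 Compounds pinned into a preassembled complex of HP1-beta and trimethyl-K9 histone H3(1-18) biotin peptide (50 nM each; PBS pH 7.4, 0.01% Tween-20). After 30 min, bead-based AlphaScreen detection followed.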

[8] = target: Methanococcus maripaludis chaperonin (MmCpn) (UniProt Q6LX38); experiment: High-Throughput Screening for Modulators of Cytosolic Chaperonin Activity: MmCpn Primary Screen (AID 488978);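 further: 50 nM MmCpn enzyme hydrolysing 30 µM ATP at 37 °C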
Procedure, shortened: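 ATPase activity of 50 nM MmCpn was assayed with 30 uM ATP, 10 minutes at 37C, after a 5 min compound preincubation at room temperature. ADP production was read as HTRF emission at 590 and 665 nm.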

[9] = target: Transient receptor potential cation channel subfamily V member 1 (Homo sapiens) (UniProt Q8NER1); experiment: HTS Assay for Compounds that Act as Enhancers of the Vanilloid Receptor 1 (AID 488979)
Procedure, shortened: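 TRPV1 cells loaded with Fluo-8 calcium dye; compound added and Ca2+ signal (ex 480/em 520 nm) followed 3 min, then capsaicin at EC20 added and read 2 more min to detect enhancement.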

[10] = target: Thyrotropin receptor (Homo sapiens) (UniProt P16473); experiment: qHTS Assay for Antagonists of the Thyroid Stimulating Hormone Receptor (AID 488980); further: series mostly up to about 58 µM
Procedure, shortened: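 Inhibition of cAMP raised by EC80 TSH (4 nM final) was read by HTRF, with lysate cAMP competing against cAMP-d2 for cryptate antibody after 30 min at room temperature. The cells were transfected HEK293 held in phosphodiesterase inhibitor RO 20-1724 at 70 uM.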

[11] = target: D(1A) dopamine receptor (Homo sapiens) (UniProt P21728); experiment: HTS Assay for Allosteric Agonists of the Human D1 Dopamine Receptor: Primary Screen for Agonists (AID 488981); further: potency means the concentration at half of the fitted maximal effect
Procedure, shortened: (§1)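 Tetracycline-induced HEK293 Trex D1 cells with forced coupling to calcium, loaded with no-wash calcium dye; kinetic fluorescence read 180 s after compound addition for agonism, then a further 180 s after an EC20 dopamine challenge for potentiation.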

[12] = target: D(1A) dopamine receptor (Homo sapiens) (UniProt P21728); experiment: HTS Assay for Allosteric Agonists of the Human D1 Dopamine Receptor: Primary Screen for Potentiators (AID 488982)
Procedure, shortened: as §1

[13] = target: D(1A) dopamine receptor (Homo sapiens) (UniProt P21728); experiment: HTS Assay for Allosteric Agonists of the Human D1 Dopamine Receptor: Primary Screen for Antagonists (AID 488983);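 further: calcium flux response to an EC80 dopamine challenge measured with no-wash dye; nearly all actives have a fitted effect of over 65% in size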
Procedure, shortened: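 In this primary screen, compounds are applied to calcium-dye-loaded HEK293 T-REx cells with force-coupled D1 expression induced overnight at 30 C. An EC80 of dopamine follows the 180 s compound phase, and calcium is monitored for a further 180 s.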

[14] = Validation screen for small molecules that induce genotoxicity in human embryonic kidney (HEK293T) cells expressing luciferase-tagged ELG1 (AID 493106)
Procedure, shortened: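 In this validation screen, increased ELG1-luciferase signal flags compounds causing genetic stress. HEK293T reporter cells are treated 16 hr (37 °C, 5% CO2), developed with ONE-Glo for 30 min at room temperature, and imaged on a CCD-based reader.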

[15] = target: ATPase family AAA domain-containing protein 5 (Homo sapiens) (UniProt Q96QE3); experiment: Validation screen for small molecules that inhibit ELG1-dependent DNA repair in human embryonic kidney (HEK293T) cells expressing luciferase-tagged ELG1 (AID 493107);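 further: cells co-treated with the DNA-damaging agent 5-fluorouridine alongside compound; series mostly up to about 46 µM; inhibitors lower the ELG1-luciferase luminescence signal; nearly all actives have a fitted effect of over 70% in size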
Procedure, shortened: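 Compounds reducing 5-fluorouridine-driven ELG1-luciferase signal in HEK293T cells were scored; exposure lasted 16 hr at 37 °C with luminescence detected via ONE-Glo.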

[16] = target: Thyrotropin-releasing hormone receptor (Homo sapiens) (UniProt P34981); experiment: qHTS for Small Molecule Agonists and Allosteric Enhancers of Human TRH Receptor: Validation Screen for Agonists (AID 493127;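 active means calcium activation more than 3 SD above the typical response in the agonist read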;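 further: intracellular calcium rise by fluo-8 fluorescence before TRH EC20 addition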); settings: TRH receptor agonist cell assay; at 2 µM; active compounds read high
Procedure, shortened: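 Kinetic fluorescence assay of agonist-induced calcium release: overnight-plated TRHR cells, room-temperature fluo-8 loading, baseline then compound addition with per-second reads.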

[17] = target: M-phase phosphoprotein 8 (Homo sapiens) (UniProt Q99549); experiment: qHTS Validation Assay for Inhibitors for MPP8 Chromodomain Interactions with Methylated Histone Tails (AID 488949); further: nearly all actives have a fitted effect of over 55% in size; further: potency means the concentration at half of the fitted maximal effect
Procedure, shortened: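 AlphaScreen proximity signal from streptavidin donor and Ni-chelate acceptor beads (10 ug/mL each) reported binding of MPP8 to trimethyl-K9 H3(1-18) peptide, both at 50 nM. The complex formed 30 min before a 30 min compound exposure at room temperature, in PBS pH 7.4.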

[18] = target: ATP-dependent 6-phosphofructokinase (Trypanosoma brucei brucei) (UniProt O15648); experiment: qHTS Assay to Find Inhibitors of T. brucei phosphofructokinase: hit validation (AID 492961); further: series mostly up to about 51 µM
Procedure, shortened: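 Luminescence from ADP-Glo reports ADP generated as T. brucei PFK (1.25 nM) phosphorylates 0.5 mM fructose-6-phosphate using 0.1 mM ATP. Reactions ran 45 min at room temperature, pH 8.0.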

D(1A) dopamine receptor (Homo sapiens), sequence (P21728 whole entry, looked up): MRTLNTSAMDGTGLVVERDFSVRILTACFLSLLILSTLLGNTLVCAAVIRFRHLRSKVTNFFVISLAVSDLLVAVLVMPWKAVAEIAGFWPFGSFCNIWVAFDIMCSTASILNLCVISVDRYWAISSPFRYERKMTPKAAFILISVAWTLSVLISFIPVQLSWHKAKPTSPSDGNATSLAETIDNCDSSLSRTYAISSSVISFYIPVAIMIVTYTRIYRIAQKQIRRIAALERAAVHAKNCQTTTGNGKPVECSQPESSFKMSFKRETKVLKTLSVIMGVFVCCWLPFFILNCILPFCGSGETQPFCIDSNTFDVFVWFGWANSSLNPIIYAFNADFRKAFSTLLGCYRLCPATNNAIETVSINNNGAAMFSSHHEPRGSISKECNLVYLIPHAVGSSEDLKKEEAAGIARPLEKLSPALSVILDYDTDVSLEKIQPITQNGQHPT
Flap endonuclease 1 (Homo sapiens), sequence (P39748 whole entry, looked up): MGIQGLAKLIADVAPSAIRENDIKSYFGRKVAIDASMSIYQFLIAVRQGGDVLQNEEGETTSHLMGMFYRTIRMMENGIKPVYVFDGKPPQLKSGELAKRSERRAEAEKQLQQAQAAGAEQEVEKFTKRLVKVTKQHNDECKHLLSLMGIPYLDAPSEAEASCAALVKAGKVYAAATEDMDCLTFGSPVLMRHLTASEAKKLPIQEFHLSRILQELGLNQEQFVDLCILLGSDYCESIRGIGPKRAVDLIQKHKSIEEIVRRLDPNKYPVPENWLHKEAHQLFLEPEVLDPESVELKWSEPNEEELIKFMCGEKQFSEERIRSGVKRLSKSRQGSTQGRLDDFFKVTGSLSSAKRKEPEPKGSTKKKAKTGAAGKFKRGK
Thioredoxin reductase 1, cytoplasmic (Rattus norvegicus), sequence (O89049 whole entry, looked up): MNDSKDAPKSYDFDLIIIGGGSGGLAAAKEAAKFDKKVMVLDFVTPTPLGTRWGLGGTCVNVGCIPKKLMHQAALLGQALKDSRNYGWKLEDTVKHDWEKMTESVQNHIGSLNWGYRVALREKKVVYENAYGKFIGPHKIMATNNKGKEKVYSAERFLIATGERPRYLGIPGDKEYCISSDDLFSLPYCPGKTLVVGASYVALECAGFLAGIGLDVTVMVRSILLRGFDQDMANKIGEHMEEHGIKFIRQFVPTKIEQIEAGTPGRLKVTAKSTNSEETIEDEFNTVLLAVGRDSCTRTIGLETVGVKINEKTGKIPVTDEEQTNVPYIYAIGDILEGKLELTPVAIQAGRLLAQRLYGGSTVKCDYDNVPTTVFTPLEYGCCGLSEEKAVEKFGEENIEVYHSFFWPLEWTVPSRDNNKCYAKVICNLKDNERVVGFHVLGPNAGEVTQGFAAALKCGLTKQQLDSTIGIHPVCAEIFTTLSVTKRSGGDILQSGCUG
Chromobox protein homolog 1 (Homo sapiens), sequence (P83916 whole entry, looked up): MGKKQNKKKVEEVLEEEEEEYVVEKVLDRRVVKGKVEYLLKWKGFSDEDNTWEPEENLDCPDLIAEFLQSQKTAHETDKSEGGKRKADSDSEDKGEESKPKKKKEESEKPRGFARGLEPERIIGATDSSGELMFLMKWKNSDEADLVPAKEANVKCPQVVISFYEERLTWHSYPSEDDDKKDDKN
Thyrotropin-releasing hormone receptor (Homo sapiens), sequence (P34981 whole entry, looked up): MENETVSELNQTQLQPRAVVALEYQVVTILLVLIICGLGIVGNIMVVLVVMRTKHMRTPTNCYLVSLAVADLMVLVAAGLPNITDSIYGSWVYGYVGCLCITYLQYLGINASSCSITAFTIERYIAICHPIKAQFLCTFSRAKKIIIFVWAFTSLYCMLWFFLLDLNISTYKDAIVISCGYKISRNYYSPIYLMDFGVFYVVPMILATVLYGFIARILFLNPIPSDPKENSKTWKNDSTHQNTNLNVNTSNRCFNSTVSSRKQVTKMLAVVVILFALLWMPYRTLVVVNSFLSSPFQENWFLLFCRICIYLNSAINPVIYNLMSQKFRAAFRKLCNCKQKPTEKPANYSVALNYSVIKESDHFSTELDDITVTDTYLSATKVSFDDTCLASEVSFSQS
Methanococcus maripaludis chaperonin (MmCpn), sequence (Q6LX38 1-543): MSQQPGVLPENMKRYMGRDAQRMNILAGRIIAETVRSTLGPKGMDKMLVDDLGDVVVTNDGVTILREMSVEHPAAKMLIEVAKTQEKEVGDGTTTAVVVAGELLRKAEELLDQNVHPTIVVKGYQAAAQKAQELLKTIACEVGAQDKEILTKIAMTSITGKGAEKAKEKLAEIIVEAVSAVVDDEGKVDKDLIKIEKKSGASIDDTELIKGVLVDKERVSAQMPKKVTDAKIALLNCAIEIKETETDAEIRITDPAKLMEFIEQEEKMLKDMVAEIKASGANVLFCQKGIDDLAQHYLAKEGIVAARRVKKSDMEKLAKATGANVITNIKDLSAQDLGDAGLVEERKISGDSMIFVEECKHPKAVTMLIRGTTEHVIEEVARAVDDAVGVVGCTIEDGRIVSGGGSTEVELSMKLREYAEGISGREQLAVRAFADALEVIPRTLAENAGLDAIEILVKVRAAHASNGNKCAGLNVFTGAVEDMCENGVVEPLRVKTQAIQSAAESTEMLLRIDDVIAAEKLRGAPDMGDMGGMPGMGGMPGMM
M-phase phosphoprotein 8 (Homo sapiens), sequence (Q99549 whole entry, looked up): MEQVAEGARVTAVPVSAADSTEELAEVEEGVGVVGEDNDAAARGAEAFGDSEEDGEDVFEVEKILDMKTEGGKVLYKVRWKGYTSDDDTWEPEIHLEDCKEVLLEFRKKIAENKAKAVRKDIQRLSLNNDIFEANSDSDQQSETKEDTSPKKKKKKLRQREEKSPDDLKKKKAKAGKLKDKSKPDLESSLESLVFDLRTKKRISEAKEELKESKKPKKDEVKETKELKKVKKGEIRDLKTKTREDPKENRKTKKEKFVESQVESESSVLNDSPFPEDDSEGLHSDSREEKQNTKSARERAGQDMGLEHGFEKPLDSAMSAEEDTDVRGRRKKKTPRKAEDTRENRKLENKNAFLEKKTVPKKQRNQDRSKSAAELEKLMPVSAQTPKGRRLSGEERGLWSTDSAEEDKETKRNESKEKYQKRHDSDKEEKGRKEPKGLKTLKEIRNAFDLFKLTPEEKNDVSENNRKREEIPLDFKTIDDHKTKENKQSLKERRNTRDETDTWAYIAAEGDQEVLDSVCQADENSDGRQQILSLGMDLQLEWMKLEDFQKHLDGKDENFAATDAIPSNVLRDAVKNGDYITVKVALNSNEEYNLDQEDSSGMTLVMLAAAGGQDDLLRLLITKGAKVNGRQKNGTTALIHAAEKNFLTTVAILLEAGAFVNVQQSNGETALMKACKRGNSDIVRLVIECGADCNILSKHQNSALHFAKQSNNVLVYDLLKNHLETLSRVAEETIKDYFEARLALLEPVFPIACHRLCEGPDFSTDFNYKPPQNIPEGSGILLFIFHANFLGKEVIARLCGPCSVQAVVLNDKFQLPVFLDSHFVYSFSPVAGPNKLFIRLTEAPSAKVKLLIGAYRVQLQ
Beta-2 adrenergic receptor (Homo sapiens), sequence (P07550 whole entry, looked up): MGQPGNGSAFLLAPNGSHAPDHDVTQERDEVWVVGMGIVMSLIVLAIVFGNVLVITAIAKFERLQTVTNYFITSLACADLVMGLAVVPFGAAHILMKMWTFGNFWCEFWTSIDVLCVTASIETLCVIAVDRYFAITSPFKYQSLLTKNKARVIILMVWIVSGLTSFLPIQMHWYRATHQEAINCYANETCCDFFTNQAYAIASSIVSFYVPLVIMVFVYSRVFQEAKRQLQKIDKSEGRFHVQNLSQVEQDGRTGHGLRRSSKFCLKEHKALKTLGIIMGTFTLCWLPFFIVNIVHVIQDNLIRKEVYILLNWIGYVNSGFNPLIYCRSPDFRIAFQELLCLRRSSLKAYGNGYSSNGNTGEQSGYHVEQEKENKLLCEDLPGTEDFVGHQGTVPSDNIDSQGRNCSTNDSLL
Transient receptor potential cation channel subfamily V member 1 (Homo sapiens), sequence (Q8NER1 whole entry, looked up): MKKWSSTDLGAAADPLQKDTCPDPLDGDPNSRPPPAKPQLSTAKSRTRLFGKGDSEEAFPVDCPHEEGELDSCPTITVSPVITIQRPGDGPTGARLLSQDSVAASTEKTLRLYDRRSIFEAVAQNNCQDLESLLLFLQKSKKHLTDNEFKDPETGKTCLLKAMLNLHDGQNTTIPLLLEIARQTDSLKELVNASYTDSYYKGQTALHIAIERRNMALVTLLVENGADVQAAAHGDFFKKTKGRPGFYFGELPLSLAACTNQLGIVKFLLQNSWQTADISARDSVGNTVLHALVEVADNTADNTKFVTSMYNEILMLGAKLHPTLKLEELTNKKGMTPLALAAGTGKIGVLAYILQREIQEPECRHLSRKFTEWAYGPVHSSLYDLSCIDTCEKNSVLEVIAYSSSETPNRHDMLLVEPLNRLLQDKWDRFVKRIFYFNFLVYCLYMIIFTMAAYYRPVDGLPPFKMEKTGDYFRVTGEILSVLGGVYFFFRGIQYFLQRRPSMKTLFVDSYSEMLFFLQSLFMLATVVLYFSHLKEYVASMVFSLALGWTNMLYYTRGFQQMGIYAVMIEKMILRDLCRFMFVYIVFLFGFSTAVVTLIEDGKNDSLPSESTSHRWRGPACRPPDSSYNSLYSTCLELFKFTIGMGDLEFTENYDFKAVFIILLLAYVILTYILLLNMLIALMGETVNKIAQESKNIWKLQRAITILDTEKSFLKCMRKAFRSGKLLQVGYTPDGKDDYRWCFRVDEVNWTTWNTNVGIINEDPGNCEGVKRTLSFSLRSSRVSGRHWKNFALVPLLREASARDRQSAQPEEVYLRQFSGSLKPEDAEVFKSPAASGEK

Compound	outcome [1]	Potency [2]	Potency [3]	outcome [4]	Potency [5]	Potency [6]	Potency [7]	outcome [8]	outcome [9]	outcome [10]	Potency [11]	Potency [12]	Potency [13]	Potency [14]	Potency [15]	activation [16]	Potency [17]	outcome [18]
O=C(O)c1cc2cc(F)ccc2[nH]1	inactive	inactive	inactive	inactive	inactive	inactive	inactive	inactive	inactive	inactive	inactive	inactive	inactive	inactive	inactive	-2.56%		
Nc1ccc(-c2nc3ccc(-c4nc5ccc(N)cc5[nH]4)cc3[nH]2)cc1	inactive	0.262 µM (active)	0.415 µM (active)	inactive	inactive	21.2 µM (active)	39.8 µM (active)		inactive	inactive	inactive	inactive	inactive	inactive	inactive	1%		
COc1cccc(OC)c1OCCNCC1CSc2ccccc2O1 (configuration not stated)	inactive	inactive	inactive	inactive	inactive	inactive	inactive	inactive	inactive	inactive		inactive		inactive	inactive	-3.81%	inactive	
NC(=O)CNCCC(c1ccccc1)c1ccccc1	inactive	inactive	inactive	inactive		inactive	inactive	inactive	inactive	inactive	inactive	inactive	inactive	inactive	inactive	1.81%		
CC(N)(Cc1ccc(O)c(O)c1)C(=O)O (configuration not stated)	inactive	inactive	inactive	inactive	2.99 µM (active)		5.32 µM (active)	inactive	inactive		inactive			inactive	inactive	0%	79.4 µM (active) and 2.38 µM (active)	
C[C@H](O)C(=O)C1=Nc2c(nc(N)[nH]c2=O)NC1	inactive	inactive	inactive	inactive	inactive		inactive	inactive	inactive	inactive		inactive	inactive	inactive	inactive	1.06%	inactive	
CC(=O)[C@H]1CCC2C3CC=C4C[C@@H](OS(=O)(=O)O)CC[C@]4(C)C3CC[C@@]21C (some centres not stated)	inactive	inactive	inactive	inactive	inactive			inactive	inactive	inactive	inactive	inactive	inactive	inactive	inactive	-0.125%	inactive	
NCCCNCCCCNCCCN	inactive	inactive	inactive	inactive	inactive		inactive	inactive	inactive	inactive	inactive	inactive	inactive	inactive	inactive	0.688%		
C=CCn1c(=O)c2c(nc(-c3ccc(S(=O)(=O)O)cc3)n2C)n(C)c1=O	inactive	inactive	inactive	inactive				inactive	inactive	inactive	inactive			inactive	inactive	-0.312%	inactive	
Nc1ccc2c3c(cccc13)C(=O)NC2=O	inactive	inactive	inactive	inactive	inactive		inactive	inactive		inactive	11.2 µM (active)		inactive		inactive	87.4% (active)	inactive	
O=C(O)C1CN(CCCP(=O)(O)O)CCN1 (configuration not stated)	inactive	inactive	inactive	inactive		inactive	inactive	inactive	inactive	inactive	inactive	inactive	inactive	inactive	inactive	0.188%	inactive	
c1ccc2nc(C3=NCCN3)ccc2c1	inactive	inactive	inactive	inactive	inactive		inactive	inactive	inactive	inactive	inactive	inactive	inactive	inactive	inactive	0.0625%	inactive	
CCCCCCCCCCCCCCCCCCOC[C@H](COP(=O)([O-])OCC[N+](C)(C)C)OC	inactive	inactive	inactive		inactive	inactive	inactive	inactive	inactive	inactive	inactive	inactive	inactive		inactive	0.938%	inactive	inactive
